Values joined by “and” are separate entries in the source; they are usually repeats but may differ in a detail not shown here. Equal values may be shown once. Records with an inconclusive call do not appear. For part of these data: Entries with a potency or affinity are not part of this list. Active and inactive are the calls of the source.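 Rule for the calls, unless noted: active = compounds killing one labelled cell type while sparing the other, by normalised counts and ratio limits, not self-fluorescent; inactive = the rest.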
Key:
[1] = target: 6-phosphogluconate dehydrogenase, decarboxylating (Homo sapiens) (UniProt P52209); test: inhibition of human phosphogluconate dehydrogenase – biochemical, recombinant enzyme, NADPH absorbance, primary screen (AID 1159550;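 active = at least 20% inhibition of 6-phosphogluconate dehydrogenase activity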); details: recombinant 6PGD, NADPH absorbance 341 nm; at 10 µM; stronger effect = higher value
[2] = EMT-state selective cytotoxicity in co-culture – imaging, PC-3E GFP, TEM4-18 mCherry, primary screen (AID 1345086); details: PC-3E GFP / TEM4-18 mCherry co-culture, imaging cell counts, at 1 µM; for red/green cell ratio (normalised): actives lie on both sides, counts scaled to control wells, 1 = unselective;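 for all read-outs here: cells exposed to compound for 72 h before imaging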;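 for red/green cell ratio (normalised): normalised mesenchymal count divided by normalised epithelial count so high means epithelial killing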
[3] = target: NAD(+) hydrolase SARM1 (Homo sapiens) (UniProt Q6SZW1); test: blocking NAD cleavage by SARM1 SAM-TIR – cell lysate, NAD-Glo luminescence (AID 1508614;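 active = compound whose remaining NAD level is above about 45 nM, limit read from the data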;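 note: higher remaining NAD means stronger inhibition of SARM1 NADase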); details: SAM-TIR HEK293T lysate NADase, at 1 µM, stronger effect = higher value
[4] = blockers of polyQ-driven CASP3 activation – cell-based (AID 1583); details: polyglutamine-induced caspase-3 activation, cell assay; stronger effect = higher value;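 tested at 10 µM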
[5] = yeast 75Q aggregation reduction – 75Q-TubU reporter (AID 1593); details: Yeast 75Q polyglutamine aggregation reporter
[6] = restoration of touch response, mutant HTT neurons – whole organism, C. elegans mechanosensory neurons, N-terminal huntingtin (AID 1599); details: C. elegans polyQ-huntingtin mechanosensory neurons, stronger effect = higher value
[7] = blockers of cytochrome c efflux from mitochondria – biochemical, purified mitochondria (AID 1603); details: stronger effect = lower value;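 note: mouse liver mitochondria challenged with calcium chloride; signal normalized to the plate average as 100%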
[8] = polyglutamine aggregate formation blockers (AID 1604); details: polyglutamine-induced protein aggregation inhibition assay; stronger effect = higher value; tested at 2.5 µM
[9] = glutamate transport activators, MN-1 cells, MN-1 cell line (AID 1612); details: MN-1 motor neuron cells, stronger effect = higher value;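 note: tested at 1 µM final; 0% = mean of DMSO vehicle wells on each plate; positive means more glutamate uptake than control and negative means less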
[10] = GFP-Q80 aggregate reduction, neuronal-like cells, cell-based, NGF-treated PC12, GFPQ80 (AID 1614); details: PC12 NGF-treated GFP-polyQ80 inclusion reduction;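 note: lower means fewer inclusions and 0 means no inclusions at all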
[11] = 75Q-TubH aggregate inhibition, S. cerevisiae, yeast (AID 1616); details: S. cerevisiae 75Q-TubH polyglutamine aggregation suppression; stronger effect = higher value
[12] = P. berghei load reduction in hepatocytes – cell-based, HepG2, luciferase luminescence, HepG2 viability, primary screen (AID 624349; in the data active = parasite load remaining mostly below about 12%, no sharp cut-off; inactive = mostly above about 10%;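 note: 100% = mean of DMSO negative control wells on the same plate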); details: P. berghei liver stage in HepG2, luciferase luminescence, concentration not given here; parasite load remaining: stronger effect = lower value; viability: measured here: HepG2 viability without parasites
[13] = viability loss with induced miR-34 in A549 – imaging, A549 dox-inducible miR-34, nuclei and caspase counts, primary screen (AID 1347080;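 active = compounds whose cell count with miR-34 switched on is under 0.7 times the count with it off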); details: A549 miR-34 inducible, Hoechst nuclei count, 48 h
[14] = compounds altering viability of human ES cells (AID 493140; call rule not given here;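 note: cells exposed to compounds for four days before counting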); details: human embryonic stem cell survival screen; stronger effect = higher value
[15] = target: Mitogen-activated protein kinase 7 (Homo sapiens) (UniProt Q13164); test: Gal4-ERK5 driven luciferase induction – cell-based, HTS, primary screen (AID 1508626;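 active = luciferase signal above three times the same-plate solvent-only control wells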;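 note: luciferase driven by Gal4-ERK5 fusion binding five Gal4 sites before minimal TATA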); details: HeLa Gal4-ERK5 transactivation, 18 h, at 5 µM, stronger effect = higher value
[16] = rescue of PC12 cells from polyQ htt toxicity – LDH release (AID 1610); details: PC12 mutant huntingtin toxicity, final LDH at 4 uM, stronger effect = lower value
[17] = target: ATP-dependent translocase ABCB1 (Homo sapiens) (UniProt P08183); test: P-glycoprotein substrate transport blockade – cell-based (AID 377; in the data active = fluorescence slope change above about 50%); details: MDR1-expressing cells, fluorescent substrate accumulation slope; stronger effect = higher value; concentration not given here
[18] = MELAS cybrid and Rieske KO viability enhancers – cell-based, MELAS cybrids, Rieske KO mouse fibroblasts, CellTiter-Glo, primary screen (AID 1508586;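 active = mean z-score across replicates of 1.96 or higher in either the MELAS or the Rieske mutant cell line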;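 note: z relative to plate mean and SD of compound and empty wells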); details: low glucose
[19] = galactose survival enhancers in mitochondrial complex I cybrids – cell-based, galactose medium, ATP luminescence, primary screen (AID 1645843;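 active = z-score of at least 1.8 in each of two replicates, scored against plate mean and spread of sample wells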;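 note: positive z means more ATP and so rescue of galactose-driven cybrid death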); details: complex I mutant cybrid cells, 72 h, stronger effect = higher value
[20] = measured here: epithelial PC-3E GFP cell survival
[21] = measured here: mesenchymal TEM4-18 mCherry cell survival
[22] = stronger effect = lower value, cell number ratio, induced over uninduced
[23] = measured here: relative caspase fold change +Dox/-Dox
[24] = measured here: total cells with miR-34 induction, stronger effect = lower value
[25] = measured here: total cells without miR-34 induction

Chain of NAD(+) hydrolase SARM1 (Homo sapiens) (Q6SZW1 whole entry, looked up): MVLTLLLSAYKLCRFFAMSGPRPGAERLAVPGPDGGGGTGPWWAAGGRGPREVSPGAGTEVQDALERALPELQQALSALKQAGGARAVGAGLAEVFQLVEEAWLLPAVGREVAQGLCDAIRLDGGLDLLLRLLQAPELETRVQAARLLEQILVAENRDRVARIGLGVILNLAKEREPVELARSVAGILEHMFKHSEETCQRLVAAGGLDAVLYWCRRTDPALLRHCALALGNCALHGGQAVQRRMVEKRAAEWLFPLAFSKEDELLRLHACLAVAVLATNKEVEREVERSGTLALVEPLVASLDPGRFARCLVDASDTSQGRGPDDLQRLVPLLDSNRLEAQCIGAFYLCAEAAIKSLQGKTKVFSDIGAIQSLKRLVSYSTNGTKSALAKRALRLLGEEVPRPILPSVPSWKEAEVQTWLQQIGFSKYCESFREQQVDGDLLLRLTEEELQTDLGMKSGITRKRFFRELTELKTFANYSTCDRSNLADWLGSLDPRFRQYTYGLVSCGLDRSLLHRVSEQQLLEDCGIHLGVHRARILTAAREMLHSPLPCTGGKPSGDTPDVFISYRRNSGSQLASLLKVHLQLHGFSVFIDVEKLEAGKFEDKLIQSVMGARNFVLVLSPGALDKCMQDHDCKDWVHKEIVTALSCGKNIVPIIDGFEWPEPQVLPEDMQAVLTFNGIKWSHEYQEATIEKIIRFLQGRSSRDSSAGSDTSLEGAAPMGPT
Chain of Mitogen-activated protein kinase 7 (Homo sapiens) (Q13164 whole entry, looked up, the tested form may be a part): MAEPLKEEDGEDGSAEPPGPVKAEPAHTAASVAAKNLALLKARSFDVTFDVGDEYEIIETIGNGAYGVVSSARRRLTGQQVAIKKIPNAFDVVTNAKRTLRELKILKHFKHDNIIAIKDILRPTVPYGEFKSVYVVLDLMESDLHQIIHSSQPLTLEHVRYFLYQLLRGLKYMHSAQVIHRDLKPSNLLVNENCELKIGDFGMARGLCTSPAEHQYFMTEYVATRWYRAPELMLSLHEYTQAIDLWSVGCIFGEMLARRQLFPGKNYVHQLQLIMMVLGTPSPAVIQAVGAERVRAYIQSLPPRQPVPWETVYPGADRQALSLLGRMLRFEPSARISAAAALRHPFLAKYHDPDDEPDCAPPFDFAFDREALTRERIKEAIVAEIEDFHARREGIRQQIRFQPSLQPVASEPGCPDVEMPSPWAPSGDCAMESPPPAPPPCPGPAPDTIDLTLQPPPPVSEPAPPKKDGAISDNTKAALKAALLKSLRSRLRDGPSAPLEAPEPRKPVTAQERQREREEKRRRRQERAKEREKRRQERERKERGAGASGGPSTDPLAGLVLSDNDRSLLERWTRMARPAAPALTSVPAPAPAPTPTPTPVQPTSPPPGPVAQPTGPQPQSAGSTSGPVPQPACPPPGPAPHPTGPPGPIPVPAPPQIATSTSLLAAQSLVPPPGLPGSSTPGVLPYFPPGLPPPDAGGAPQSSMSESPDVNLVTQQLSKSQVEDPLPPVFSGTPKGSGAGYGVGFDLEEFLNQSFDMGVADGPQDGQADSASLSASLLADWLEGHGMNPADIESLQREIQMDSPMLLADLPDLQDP
Chain of 6-phosphogluconate dehydrogenase, decarboxylating (Homo sapiens) (P52209 whole entry, looked up): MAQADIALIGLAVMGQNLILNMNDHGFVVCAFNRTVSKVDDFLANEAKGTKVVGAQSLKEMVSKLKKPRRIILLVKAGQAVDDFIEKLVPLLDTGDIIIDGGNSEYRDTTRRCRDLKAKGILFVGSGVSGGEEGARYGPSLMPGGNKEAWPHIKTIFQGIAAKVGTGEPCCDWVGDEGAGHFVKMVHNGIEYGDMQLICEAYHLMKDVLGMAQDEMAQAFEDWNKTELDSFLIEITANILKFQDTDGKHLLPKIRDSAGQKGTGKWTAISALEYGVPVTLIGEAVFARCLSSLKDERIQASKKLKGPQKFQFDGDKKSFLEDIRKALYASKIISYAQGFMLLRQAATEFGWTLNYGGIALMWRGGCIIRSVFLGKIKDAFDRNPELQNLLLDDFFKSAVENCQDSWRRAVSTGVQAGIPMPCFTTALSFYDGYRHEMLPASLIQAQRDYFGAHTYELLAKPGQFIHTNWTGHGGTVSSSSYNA
Chain of ATP-dependent translocase ABCB1 (Homo sapiens) (P08183 whole entry, looked up): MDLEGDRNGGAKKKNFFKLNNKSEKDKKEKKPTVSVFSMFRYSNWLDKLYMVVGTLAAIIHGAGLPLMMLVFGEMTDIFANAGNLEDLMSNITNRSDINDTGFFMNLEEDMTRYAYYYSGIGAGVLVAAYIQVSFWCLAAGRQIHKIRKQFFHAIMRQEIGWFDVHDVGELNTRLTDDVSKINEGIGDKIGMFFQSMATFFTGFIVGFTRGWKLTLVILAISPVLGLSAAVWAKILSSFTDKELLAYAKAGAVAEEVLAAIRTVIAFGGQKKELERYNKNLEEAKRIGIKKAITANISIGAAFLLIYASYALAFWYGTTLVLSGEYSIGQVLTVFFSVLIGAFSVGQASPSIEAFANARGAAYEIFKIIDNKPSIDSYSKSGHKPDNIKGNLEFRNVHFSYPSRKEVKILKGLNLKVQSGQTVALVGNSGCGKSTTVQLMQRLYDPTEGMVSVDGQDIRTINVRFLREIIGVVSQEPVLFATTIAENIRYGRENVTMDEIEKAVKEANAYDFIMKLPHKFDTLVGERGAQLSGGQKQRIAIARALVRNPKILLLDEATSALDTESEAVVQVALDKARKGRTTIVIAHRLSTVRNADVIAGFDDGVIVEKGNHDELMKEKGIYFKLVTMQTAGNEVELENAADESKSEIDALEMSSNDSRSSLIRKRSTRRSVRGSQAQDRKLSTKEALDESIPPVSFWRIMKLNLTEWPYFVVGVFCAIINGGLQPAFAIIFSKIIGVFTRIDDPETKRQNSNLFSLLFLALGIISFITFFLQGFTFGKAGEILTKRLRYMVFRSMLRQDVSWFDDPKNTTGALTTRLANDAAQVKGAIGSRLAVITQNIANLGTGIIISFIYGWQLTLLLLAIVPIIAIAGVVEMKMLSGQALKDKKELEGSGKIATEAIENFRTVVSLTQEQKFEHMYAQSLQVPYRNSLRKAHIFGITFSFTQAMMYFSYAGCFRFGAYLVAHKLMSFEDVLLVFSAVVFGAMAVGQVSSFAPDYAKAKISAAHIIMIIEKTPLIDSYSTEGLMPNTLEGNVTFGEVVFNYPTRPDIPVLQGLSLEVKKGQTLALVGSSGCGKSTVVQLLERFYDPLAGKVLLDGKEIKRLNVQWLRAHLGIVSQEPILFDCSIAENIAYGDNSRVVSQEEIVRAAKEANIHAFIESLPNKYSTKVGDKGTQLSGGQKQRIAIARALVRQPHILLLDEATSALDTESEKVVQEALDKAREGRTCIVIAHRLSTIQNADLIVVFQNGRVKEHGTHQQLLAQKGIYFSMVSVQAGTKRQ

## CC(=O)Oc1cccc(C(=O)O)c1OC(C)=O
[1]
  inhibition: 0.748% (inactive)
[2]
  red/green cell ratio (normalised): 0.81 (inactive)
[2]; [20]
  normalised cell number: 1.05
[2]; [21]
  normalised cell number: 0.86
[3]
  remaining NAD: 10 nM (inactive)

## Cn1nnnc1SCC1=C(C(=O)O)N2C(=O)C(NC(=O)C(OC=O)c3ccccc3)C2SC1 (stereo not drawn)
[4]
  inhibition: 20.1%
[5]
  score: 1.46
[6]
  rescue above control: -9.96
[7]
  cytochrome c release ratio: 1.54
[8]
  inhibition of aggregation: 91.6%
[9]
  glutamate uptake change: -5.89%
[10]
  inclusion score: 2
[11]
  aggregation suppression score: 1.26
[12]
  parasite load remaining: 85.6% (inactive) and 51.5% (inactive)
  viability: 73.8% and 102%
[1]
  inhibition: 0.99% (inactive)
[2]
  red/green cell ratio (normalised): 0.82 (inactive)
[2]; [20]
  normalised cell number: 1.29
[2]; [21]
  normalised cell number: 1.06
[13]; [22]
  fold change: 0.922 (inactive)
[13]; [23]
  fold change: 2.94
[13]; [24]
  cell count: 11600
[13]; [25]
  cell count: 12600

## CC(=C(CCOP(=O)(O)O)SC(=O)c1ccccc1)N(C=O)Cc1cnc(C)nc1N
[4]
  inhibition: 9.82%
[5]
  score: 1.37
[6]
  rescue above control: 3.18
[7]
  cytochrome c release ratio: 0.86
[8]
  inhibition of aggregation: 39.4%
[9]
  glutamate uptake change: 18.4%
[10]
  inclusion score: 2
[11]
  aggregation suppression score: 0.998
[1]
  inhibition: -10.8% (inactive)
[2]
  red/green cell ratio (normalised): 0.95 (inactive)
[2]; [20]
  normalised cell number: 1.05
[2]; [21]
  normalised cell number: 1
[3]
  remaining NAD: 10 nM (inactive)

## O=c1ccc2cc(O)c(O)cc2o1
[14]
  survival: 5.75 (inactive)
[12]
  parasite load remaining: 19.5% (inactive) and 73.2% (inactive)
  viability: 92.8% and 68.7%
[1]
  inhibition: 2.61% (inactive)
[2]
  red/green cell ratio (normalised): 1.16 (inactive)
[2]; [20]
  normalised cell number: 0.88
[2]; [21]
  normalised cell number: 1.02
[13]; [22]
  fold change: 0.832 (inactive)
[13]; [23]
  fold change: 1.64
[13]; [24]
  cell count: 6390
[13]; [25]
  cell count: 7680
[15]
  luciferase signal: 72 AU (inactive)

## COc1cc2ccc(=O)oc2cc1O
[4]
  inhibition: -26.2%
[5]
  score: 1.15
[6]
  rescue above control: 11.4
[7]
  cytochrome c release ratio: 0.77
[8]
  inhibition of aggregation: 0%
[16]
  normalised LDH release: 0.874
[9]
  glutamate uptake change: 13.8%
[10]
  inclusion score: 2
[11]
  aggregation suppression score: 1.62
[14]
  survival: 12.4 (inactive)
[12]
  parasite load remaining: 104% (inactive) and 103% (inactive)
  viability: 106% and 66.2%
[1]
  inhibition: -1.14% (inactive)
[2]
  red/green cell ratio (normalised): 1.11 (inactive)
[2]; [20]
  normalised cell number: 0.86
[2]; [21]
  normalised cell number: 0.96
[13]; [22]
  fold change: 0.946 (inactive)
[13]; [23]
  fold change: 1.18
[13]; [24]
  cell count: 8620
[13]; [25]
  cell count: 9110
[15]
  luciferase signal: 40 AU (inactive)

## C[n+]1cccc(C(=O)[O-])c1
[12]
  parasite load remaining: 79.8% (inactive)
  viability: 103%
[1]
  inhibition: -5.32% (inactive)
[2]
  red/green cell ratio (normalised): 0.83 (inactive)
[2]; [20]
  normalised cell number: 0.9
[2]; [21]
  normalised cell number: 0.75
[13]; [22]
  fold change: 0.877 (inactive)
[13]; [23]
  fold change: 1.44
[13]; [24]
  cell count: 9790
[13]; [25]
  cell count: 11200
[15]
  luciferase signal: 44 AU (inactive)

## Nc1c2ccccc2nc2ccccc12 (tested in a mixture with another compound)
[12]
  parasite load remaining: 2.09% (inactive) and 61.1% (inactive)
  viability: 97.8% and 80.2%
[1]
  inhibition: 3.89% (inactive)
[2]
  red/green cell ratio (normalised): 0.94 (inactive)
[2]; [20]
  normalised cell number: 1.25
[2]; [21]
  normalised cell number: 1.17
[13]; [22]
  fold change: 1.59 (inactive)
[13]; [23]
  fold change: 1.23
[13]; [24]
  cell count: 1530
[13]; [25]
  cell count: 960
[3]
  remaining NAD: 10 nM (inactive)
[15]
  luciferase signal: 80 AU (inactive)

## NC[C@@H]1CC[C@@H](N)[C@@H](O[C@H]2[C@H](O)[C@@H](O[C@H]3O[C@H](CO)[C@@H](O)[C@H](N)[C@H]3O)[C@H](N)C[C@@H]2N)O1
[1]
  inhibition: -2.83% (inactive)
[2]
  red/green cell ratio (normalised): 1.19 (inactive)
[2]; [20]
  normalised cell number: 0.9
[2]; [21]
  normalised cell number: 1.07
[3]
  remaining NAD: 10 nM (inactive)

## CC(C(=O)O)c1cccc(Oc2ccccc2)c1 (stereo not drawn)
[17]
  fluorescence slope change: 22.2% (inactive)
[4]
  inhibition: -4.11%
[5]
  score: 0.02
[6]
  rescue above control: 4.41
[7]
  cytochrome c release ratio: 0.68
[8]
  inhibition of aggregation: 72.7%
[9]
  glutamate uptake change: 5.16%
[10]
  inclusion score: 2
[11]
  aggregation suppression score: 0.0306
[14]
  survival: 1.75 (inactive)
[1]
  inhibition: 15.8% (inactive)
[2]
  red/green cell ratio (normalised): 0.89 (inactive)
[2]; [20]
  normalised cell number: 1.13
[2]; [21]
  normalised cell number: 1
[18]; MELAS cybrid survival, CellTiter-Glo 48 h, stronger effect = higher value
  z-score: -0.0579 (inactive) and -0.205 (inactive) and 0.473 (inactive)
[18]; Rieske KO mouse fibroblast survival, CellTiter-Glo 72 h
  z-score: -0.141 and -0.109 and 0.281
[3]
  remaining NAD: 10 nM (inactive)
[15]
  luciferase signal: 72 AU (inactive)
[19]
  z-score: 0.865 (inactive)

## CN1CC(=O)N=C1N
[4]
  inhibition: -27.2%
[5]
  score: 1.33
[6]
  rescue above control: -3.62
[7]
  cytochrome c release ratio: 0.51
[8]
  inhibition of aggregation: 97.4%
[9]
  glutamate uptake change: 32%
[10]
  inclusion score: 2
[11]
  aggregation suppression score: 1.7
[1]
  inhibition: 10.8% (inactive)
[2]
  red/green cell ratio (normalised): 1.04 (inactive)
[2]; [20]
  normalised cell number: 0.96
[2]; [21]
  normalised cell number: 1
[3]
  remaining NAD: 10 nM (inactive)
[15]
  luciferase signal: 68 AU (inactive)

## CCCCC(=O)Oc1ccccc1C(=O)O
[1]
  inhibition: 18.3% (inactive)
[2]
  red/green cell ratio (normalised): 0.89 (inactive)
[2]; [20]
  normalised cell number: 1.25
[2]; [21]
  normalised cell number: 1.11
[13]; [22]
  fold change: 0.935 (inactive)
[13]; [23]
  fold change: 0.938
[13]; [24]
  cell count: 5290
[13]; [25]
  cell count: 5650
[15]
  luciferase signal: 56 AU (inactive)

## CO[C@H]1/C=C/O[C@@]2(C)Oc3c(C)c(O)c4c(O)c(c5c(nc6cc(C)ccn65)c4c3C2=O)NC(=O)/C(C)=C\C=C\[C@H](C)[C@H](O)[C@@H](C)C(O)[C@@H](C)[C@H](OC(C)=O)[C@@H]1C (stereo partly drawn)
[12]
  parasite load remaining: 51.2% (inactive)
  viability: 113%
[1]
  inhibition: -0.37% (inactive)
[2]
  red/green cell ratio (normalised): 1.15 (inactive)
[2]; [20]
  normalised cell number: 1.21
[2]; [21]
  normalised cell number: 1.39
[13]; [22]
  fold change: 0.902 (inactive)
[13]; [23]
  fold change: 2.53
[13]; [24]
  cell count: 11500
[13]; [25]
  cell count: 12700

## CC1=C(/C=C/C(C)=C/C=C/C(C)=C/CO)C(C)(C)CCC1
[4]
  inhibition: 25.6%
[5]
  score: -0.82
[6]
  rescue above control: 28.1
[7]
  cytochrome c release ratio: 1.19
[8]
  inhibition of aggregation: 88.9%
[9]
  glutamate uptake change: -6.81%
[11]
  aggregation suppression score: 0.11
[12]
  parasite load remaining: 115% (inactive) and 48.9% (inactive)
  viability: 69.5% and 99.6%
[1]
  inhibition: -7.77% (inactive)
[2]
  red/green cell ratio (normalised): 1.32 (inactive)
[2]; [20]
  normalised cell number: 0.9
[2]; [21]
  normalised cell number: 1.18
[13]; [22]
  fold change: 0.915 (inactive)
[13]; [23]
  fold change: 2.67
[13]; [24]
  cell count: 11800
[13]; [25]
  cell count: 12800
[3]
  remaining NAD: 10 nM (inactive)
[15]
  luciferase signal: 48 AU (inactive)

From PubChem BioAssay
